Measurements taken from PubChem BioAssay (NCI).
This is part of a sample that, as a whole, favours compounds with a hit. Of some 79,000 tested, about 15% had one in any assay. The source made the active and inactive calls. Cut-off read from the data, not from the text of the source: active = growth inhibition above about 70%; inactive = the rest.

Key:
[1] = NCI Yeast Anticancer Drug Screen. Data for the rad52 strain (AID 147);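 note: 0% = growth of vehicle-treated control cultures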; details: S. cerevisiae rad52 mutant growth inhibition, hits give high values
Summary of the method: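 Screen used a yeast mutant impaired in DNA repair. After compound exposure, growth was measured. Values reflect inhibition compared with vehicle-treated cells.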

[2] = NCI Yeast Anticancer Drug Screen. Data for the wt1 strain (AID 149);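 note: 0% = growth of vehicle-treated wt1 cultures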; details: S. cerevisiae wt1 strain (SPY 50644) growth inhibition, hits give high values
Summary of the method: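 Compounds are added to wt1 yeast cultures. Growth is then measured. Inhibition is expressed relative to vehicle-treated controls.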

[3] = NCI Yeast Anticancer Drug Screen. Data for the rad50EPP+ strain (AID 151);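 note: 0% = growth of vehicle-treated control cultures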; details: S. cerevisiae rad50 mutant strain, hits give high values
Summary of the method: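 Exposing the rad50EPP+ strain to each compound, growth was compared with vehicle-only cultures to give inhibition.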

[4] = NCI Yeast Anticancer Drug Screen. Data for the mec2-1 strain (AID 157); details: S. cerevisiae mec2-1 strain, hits give high values
Summary of the method: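 Readout is yeast growth inhibition, normalised to vehicle-treated controls, in the mec2-1 strain exposed to compound.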

[5] = NCI Yeast Anticancer Drug Screen. Data for the rad14 strain (AID 159);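 note: 0% = growth of vehicle-treated control cultures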; details: S. cerevisiae rad14 strain growth inhibition, hits give high values
Summary of the method: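 A mutant yeast strain defective in DNA damage repair is treated with compound; inhibition of its growth is scored against untreated, vehicle-exposed cultures.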

[6] = NCI Yeast Anticancer Drug Screen. Data for the sgs1 mgt1 strain (AID 161);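 note: 0% = growth of cultures given vehicle only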; details: S. cerevisiae sgs1 mgt1 strain, hits give high values
Summary of the method: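 Compounds are added to genetically altered yeast, and growth is compared with cultures given vehicle alone to give percent inhibition.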

[7] = NCI Yeast Anticancer Drug Screen. Data for the CLN2oe strain (AID 163);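 note: 0% = growth of vehicle-only control cultures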; details: S. cerevisiae CLN2oe strain, hits give high values
Summary of the method: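 Values reflect how much compound exposure reduced yeast growth, referenced to vehicle-exposed cells. Assay organism is a strain with a defined genetic change affecting cell-cycle control.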

[8] = NCI Yeast Anticancer Drug Screen. Data for the cln2 rad14 strain (AID 165);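 note: 0% = growth equal to vehicle treated cultures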; details: S. cerevisiae cln2 rad14 strain, hits give high values
Summary of the method: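 Relative to vehicle controls, growth inhibition of compound-treated cln2 rad14 yeast was recorded.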

[9] = NCI Yeast Anticancer Drug Screen. Data for the bub3 strain (AID 167); details: S. cerevisiae bub3 mutant strain, hits give high values
Summary of the method: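 Steps: expose the mutant yeast strain to compound; grow alongside vehicle-treated cultures; measure growth; express inhibition against the vehicle cultures.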

[10] = NCI Yeast Anticancer Drug Screen. Data for the wt2 strain (AID 169);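 note: 0% = growth of vehicle-treated yeast cultures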; details: S. cerevisiae wt2 strain growth inhibition, hits give high values
Summary of the method: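 Values express reduction in yeast growth under compound treatment, referenced to vehicle-treated cells.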

[11] = NCI Yeast Anticancer Drug Screen. Data for the mlh1 strain (AID 171);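 note: 0% = growth of vehicle-treated control cultures of the same strain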; details: S. cerevisiae mlh1 strain growth inhibition, hits give high values
Summary of the method: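 Steps: expose the defined-mutant yeast strain to compound; expose a parallel culture to vehicle; measure growth; express compound effect as inhibition relative to the vehicle culture.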

[12] = NCI Yeast Anticancer Drug Screen. Data for the sgs1 strain (AID 173);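 note: 0% = growth of vehicle-only control cultures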; details: S. cerevisiae sgs1 mutant, hits give high values
Summary of the method: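 Treat defined-mutant yeast with compound; measure growth; calculate inhibition relative to vehicle-treated cells.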

[13] = NCI Yeast Anticancer Drug Screen. Data for the mlh1 rad18 strain (AID 175); details: S. cerevisiae mlh1 rad18 strain growth inhibition, hits give high values
Summary of the method: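 Test agents were incubated with a yeast strain of defined genotype (DNA damage repair defect). Inhibition of growth was derived by comparison with vehicle-exposed cultures.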

[14] = NCI Yeast Anticancer Drug Screen. Data for the rad18 strain (AID 177); details: S. cerevisiae rad18 mutant growth inhibition, hits give high values
Summary of the method: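 A genetically defined yeast mutant impaired in DNA damage repair was treated with test compounds, then its growth was measured against cultures receiving vehicle alone.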

[15] = NCI Yeast Anticancer Drug Screen. Data for the rad50 strain (AID 155);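 note: 0% = growth of vehicle-only cultures of the same strain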; details: S. cerevisiae rad50 strain growth inhibition, hits give high values
Summary of the method: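 Inhibition values express reduced yeast growth in compound-treated cultures relative to vehicle-treated controls.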

[16] = at 5.0 µM (retest, dose inferred, filed as 0.5)
[17] = at 50.0 µM (retest, dose inferred, filed as 5.0)

Measured: growth inhibition

S=c1cn[nH]c2ccc(Br)cc12
active: [1]; at 100.0 µM 74% | [3]; at 33.0 µM 70% | [3]; at 100.0 µM 83% | [7]; at 100.0 µM 76% | [9]; at 50.0 µM 77% | [9]; at 100.0 µM 72% | [11]; at 100.0 µM 73% | [12]; at 100.0 µM 85% | [13]; [17] 75% | [13]; at 50.0 µM 85.6% | [14]; at 33.0 µM 86% | [14]; at 100.0 µM 89%
inactive: [1]; at 1.2 µM -1% | [1]; at 3.7 µM 8% | [1]; at 11.0 µM 10% | [1]; at 33.0 µM 52% | [2]; at 1.2 µM -5% | [2]; at 3.7 µM -6% | [2]; at 11.0 µM -11% | [2]; at 33.0 µM 1% | [2]; at 100.0 µM 43% | [3]; at 1.2 µM -2% | [3]; at 3.7 µM -1% | [3]; at 11.0 µM 17% | [4]; at 1.2 µM 2% | [4]; at 3.7 µM -3% | [4]; [16] -53% | [4]; at 11.0 µM -6% | [4]; at 33.0 µM 8% | [4]; [17] -9% | [4]; at 50.0 µM 56.3% | [4]; at 100.0 µM 53% | [5]; at 1.2 µM 2% | [5]; at 3.7 µM 4% | [5]; at 11.0 µM 5% | [5]; at 33.0 µM 30% | [5]; at 100.0 µM 62% | [6]; [16] -58% | [6]; [17] 61% | [6]; at 50.0 µM 68.9% | [7]; at 1.2 µM -4% | [7]; at 3.7 µM -4% | [7]; at 11.0 µM -5% | [7]; at 33.0 µM 40% | [8]; [16] -68% | [8]; [17] -20% | [8]; at 50.0 µM 35.9% | [9]; at 1.2 µM -12% | [9]; at 3.7 µM -9% | [9]; [16] -79% | [9]; at 11.0 µM -12% | [9]; at 33.0 µM 52% | [9]; [17] 60% | [10]; at 1.2 µM -4% | [10]; at 3.7 µM -3% | [10]; at 11.0 µM -5% | [10]; at 33.0 µM 20% | [10]; at 100.0 µM 40% | [11]; at 1.2 µM 4% | [11]; at 3.7 µM -7% | [11]; at 11.0 µM -5% | [11]; at 33.0 µM 46% | [12]; at 1.2 µM -2% | [12]; at 3.7 µM -6% | [12]; at 11.0 µM -5% | [12]; at 33.0 µM 61% | [13]; [16] -109% | [14]; at 1.2 µM 0% | [14]; at 3.7 µM 2% | [14]; at 11.0 µM 26%

Cc1cccc2c1N=C(C(F)(F)F)CC2=O
active: [13]; [17] 71% | [13]; at 50.0 µM 76.8%
inactive: [1]; at 1.2 µM 4% | [1]; at 3.7 µM 7% | [1]; at 11.0 µM 10% | [1]; at 33.0 µM 20% | [1]; at 100.0 µM 46% | [2]; at 1.2 µM -2% | [2]; at 3.7 µM -1% | [2]; at 11.0 µM 2% | [2]; at 33.0 µM 1% | [2]; at 100.0 µM 31% | [15]; at 1.2 µM 9% | [15]; at 3.7 µM 15% | [15]; [16] -120% | [15]; at 11.0 µM 23% | [15]; at 33.0 µM 24% | [15]; [17] 9% | [15]; at 50.0 µM 43.7% | [15]; at 100.0 µM 46% | [4]; at 1.2 µM 2% | [4]; at 3.7 µM 1% | [4]; [16] -43% | [4]; at 11.0 µM -5% | [4]; at 33.0 µM 9% | [4]; [17] 40% | [4]; at 50.0 µM 35% | [4]; at 100.0 µM 54% | [5]; at 1.2 µM 3% | [5]; at 3.7 µM -5% | [5]; at 11.0 µM 0% | [5]; at 33.0 µM 7% | [5]; at 100.0 µM 39% | [6]; [16] -44% | [6]; [17] 65% | [6]; at 50.0 µM 45% | [7]; at 1.2 µM -5% | [7]; at 3.7 µM -3% | [7]; at 11.0 µM 3% | [7]; at 33.0 µM 8% | [7]; at 100.0 µM 43% | [8]; [16] -49% | [8]; [17] 45% | [8]; at 50.0 µM 49.6% | [9]; at 1.2 µM -2% | [9]; at 3.7 µM -2% | [9]; [16] -61% | [9]; at 11.0 µM -1% | [9]; at 33.0 µM 1% | [9]; [17] 33% | [9]; at 50.0 µM 25% | [9]; at 100.0 µM 37% | [10]; at 1.2 µM -2% | [10]; at 3.7 µM -2% | [10]; at 11.0 µM -1% | [10]; at 33.0 µM 6% | [10]; at 100.0 µM 40% | [11]; at 1.2 µM -1% | [11]; at 3.7 µM 2% | [11]; at 11.0 µM 1% | [11]; at 33.0 µM 8% | [11]; at 100.0 µM 38% | [12]; at 1.2 µM 1% | [12]; at 3.7 µM -2% | [12]; at 11.0 µM 0% | [12]; at 33.0 µM 27% | [12]; at 100.0 µM 48% | [13]; [16] -100% | [14]; at 1.2 µM 0% | [14]; at 3.7 µM 1% | [14]; at 11.0 µM 3% | [14]; at 33.0 µM 9% | [14]; at 100.0 µM 43%

CCCCC(CC)C(=O)Oc1ccc(C(=O)c2ccccc2)c(O)c1 (stereo unspecified)
active: [1]; at 100.0 µM 98% | [2]; at 100.0 µM 98% | [3]; at 100.0 µM 88% | [15]; [17] 76% | [15]; at 50.0 µM 74.9% | [15]; at 100.0 µM 96% | [4]; [17] 79% | [4]; at 50.0 µM 75.2% | [4]; at 100.0 µM 98% | [6]; [17] 91% | [6]; at 50.0 µM 82% | [7]; at 100.0 µM 97% | [8]; [17] 88% | [9]; [17] 89% | [9]; at 50.0 µM 73% | [9]; at 100.0 µM 98% | [11]; at 100.0 µM 97% | [13]; [17] 77% | [14]; at 100.0 µM 97%
inactive: [1]; at 1.2 µM 4% | [1]; at 3.7 µM 3% | [1]; at 11.0 µM 6% | [1]; at 33.0 µM 61% | [2]; at 1.2 µM -13% | [2]; at 3.7 µM -17% | [2]; at 11.0 µM -15% | [2]; at 33.0 µM 37% | [3]; at 1.2 µM 8% | [3]; at 3.7 µM 13% | [3]; at 11.0 µM 20% | [3]; at 33.0 µM 54% | [15]; at 1.2 µM 7% | [15]; at 3.7 µM 4% | [15]; [16] 50% | [15]; at 11.0 µM 15% | [15]; at 33.0 µM 56% | [4]; at 1.2 µM 10% | [4]; at 3.7 µM 15% | [4]; [16] 53% | [4]; at 11.0 µM 19% | [4]; at 33.0 µM 61% | [6]; [16] -32% | [7]; at 1.2 µM 0% | [7]; at 3.7 µM 17% | [7]; at 11.0 µM 19% | [7]; at 33.0 µM 50% | [8]; [16] 48% | [8]; at 50.0 µM 65% | [9]; at 1.2 µM 21% | [9]; at 3.7 µM 27% | [9]; [16] -1% | [9]; at 11.0 µM 32% | [9]; at 33.0 µM 69% | [11]; at 1.2 µM -9% | [11]; at 3.7 µM -10% | [11]; at 11.0 µM 3% | [11]; at 33.0 µM 55% | [13]; [16] 38% | [13]; at 50.0 µM 69.3% | [14]; at 1.2 µM -4% | [14]; at 3.7 µM 0% | [14]; at 11.0 µM 17% | [14]; at 33.0 µM 53%
